Laboratory results published in PubChem BioAssay (EPA / NIEHS).
The source made the active and inactive calls. Rule for the calls: active = hit-call score of the fitted dose curve at least 0.9, where 1 is the maximum; inactive = score below 0.9.

read-out: Tumor necrosis factor receptor 1 (TNFRSF1A), TNFRSF1A (gene 7132); assay: LTEA_HepaRG_TNFRSF1A: Life Technologies and Expression Analysis (LTEA) Assay for Tumor necrosis factor receptor 1 (TNFRSF1A) using HepaRG (AID 2283535); conditions: mRNA level, 48 h; actives raise or lower the signal
Summary of the method: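 Expression of TNFRSF1A in human HepaRG liver cells was measured by qRT-PCR 48 h after chemical dosing (maximum 100 uM). Bidirectional curve fitting used 0.5% DMSO as baseline.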

Cellular tumor antigen p53 (Homo sapiens), sequence (P04637 whole entry, looked up): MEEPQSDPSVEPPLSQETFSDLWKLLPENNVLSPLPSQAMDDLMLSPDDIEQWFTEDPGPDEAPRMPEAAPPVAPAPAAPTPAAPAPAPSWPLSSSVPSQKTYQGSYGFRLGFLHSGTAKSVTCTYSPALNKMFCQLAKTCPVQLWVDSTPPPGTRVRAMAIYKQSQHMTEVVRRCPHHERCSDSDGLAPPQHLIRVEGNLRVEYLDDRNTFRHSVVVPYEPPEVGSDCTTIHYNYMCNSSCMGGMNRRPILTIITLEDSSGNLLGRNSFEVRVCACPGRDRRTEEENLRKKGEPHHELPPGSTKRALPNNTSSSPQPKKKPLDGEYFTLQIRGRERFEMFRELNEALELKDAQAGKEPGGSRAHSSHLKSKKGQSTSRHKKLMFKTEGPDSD

SMILES | outcome | AC50
CN(Cc1cnc2nc(N)nc(N)c2n1)c1ccc(C(=O)N[C@@H](CCC(=O)O)C(=O)O)cc1 | inactive | 
OCC(CO)(CBr)CBr | inactive | 
Cc1[nH]nc2c1N=C(c1ccccc1Cl)c1cc([N+](=O)[O-])ccc1N2 |  | 12.4 µM (active)
O=C(CCCN1CCC(O)(c2ccc(Cl)cc2)CC1)c1ccc(F)cc1 |  | 82.1 µM (active)
N=C(N)c1ccc(OCCCCCOc2ccc(C(=N)N)cc2)cc1 |  | 30.5 µM (active)
O=C1NS(=O)(=O)c2ccccc21 | inactive | 
CCCCC=O | inactive | 
CCCCc1oc2ccccc2c1C(=O)c1cc(I)c(OCCN(CC)CC)c(I)c1 | inactive | 
CCCCCCCCCCCCOS(=O)(=O)O | inactive | 
CCCCC(CC)C(=O)O (stereo not drawn) | inactive | 
CCCCCCCCCCCCCCC | inactive | 
CCC(C)c1ccccc1O (stereo not drawn) | inactive | 
CS(=O)(=O)c1ccc([C@@H](CC2CCCC2)C(=O)Nc2cnccn2)cc1Cl | inactive | 
O=C(c1ccccc1)c1ccccc1 | inactive | 
CN(C)CCOC(c1ccccc1)c1ccccc1 | inactive | 
CC(=O)Nc1ccc(O)cc1 | inactive | 

read-out: Thyroid Hormone Responsive (THRSP), THRSP (gene 7069); assay: LTEA_HepaRG_THRSP: Life Technologies and Expression Analysis (LTEA) Assay for Thyroid Hormone Responsive (THRSP) using HepaRG (AID 2283536); conditions: mRNA level, 48 h; actives raise or lower the signal
Summary of the method: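 Differentiated human HepaRG cells were exposed in duplicate for 48 h in serum-free induction medium to eight concentrations (top 100 uM, half-log steps, 0.5% DMSO). Expression was quantified by TaqMan qRT-PCR, normalized to ACTB, GAPDH and POLR2A, with bidirectional fitting against DMSO.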

SMILES | AC50 | outcome
CN(Cc1cnc2nc(N)nc(N)c2n1)c1ccc(C(=O)N[C@@H](CCC(=O)O)C(=O)O)cc1 | 0.167 µM (active) | 
OCC(CO)(CBr)CBr |  | inactive
Cc1[nH]nc2c1N=C(c1ccccc1Cl)c1cc([N+](=O)[O-])ccc1N2 | 8.84 µM (active) | 
O=C(CCCN1CCC(O)(c2ccc(Cl)cc2)CC1)c1ccc(F)cc1 |  | inactive
N=C(N)c1ccc(OCCCCCOc2ccc(C(=N)N)cc2)cc1 | 8.04 µM (active) | 
O=C1NS(=O)(=O)c2ccccc21 |  | inactive
CCCCC=O |  | inactive
CCCCc1oc2ccccc2c1C(=O)c1cc(I)c(OCCN(CC)CC)c(I)c1 | 68.7 µM (active) | 
CCCCCCCCCCCCOS(=O)(=O)O | 80.5 µM (active) | 
CCCCC(CC)C(=O)O (stereo not drawn) |  | inactive
CCCCCCCCCCCCCCC |  | inactive
CCC(C)c1ccccc1O (stereo not drawn) |  | inactive
CS(=O)(=O)c1ccc([C@@H](CC2CCCC2)C(=O)Nc2cnccn2)cc1Cl | 63.5 µM (active) | 
O=C(c1ccccc1)c1ccccc1 |  | inactive
CN(C)CCOC(c1ccccc1)c1ccccc1 | 58.4 µM (active) | 
CC(=O)Nc1ccc(O)cc1 |  | inactive

read-out: Cellular tumor antigen p53 (Homo sapiens) (UniProt P04637); assay: LTEA_HepaRG_TP53: Life Technologies and Expression Analysis (LTEA) Assay for Tumor Protein P53 (TP53) using HepaRG (AID 2283537); conditions: mRNA level, 48 h; actives raise or lower the signal
Summary of the method: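 Gain or loss of TP53 mRNA signal is scored relative to 0.5% DMSO after 48 h chemical treatment of HepaRG liver cells, tested in duplicate at eight half-log concentrations up to 100 uM.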

SMILES | AC50 | outcome
O=C(CCCN1CCC(O)(c2ccc(Cl)cc2)CC1)c1ccc(F)cc1 | 79.1 µM (active) | 
CCCCc1oc2ccccc2c1C(=O)c1cc(I)c(OCCN(CC)CC)c(I)c1 | 66.8 µM (active) | 
CS(=O)(=O)c1ccc([C@@H](CC2CCCC2)C(=O)Nc2cnccn2)cc1Cl | 61.3 µM (active) | 
O=C(c1ccccc1)c1ccccc1 |  | inactive

read-out: UDP glucuronosyltransferase (UGT1A6), UGT1A6 (gene 54578); assay: LTEA_HepaRG_UGT1A6: Life Technologies and Expression Analysis (LTEA) Assay for UDP glucuronosyltransferase (UGT1A6) using HepaRG (AID 2283539); conditions: mRNA level, 48 h; actives raise or lower the signal
Summary of the method: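 Endpoint is UGT1A6 transcript induction or loss in a human liver cell line, quantified by TaqMan qRT-PCR 48 h after dosing. Concentrations ran from 100 uM downward in half-log steps in 0.5% DMSO; activity was fitted in both directions versus vehicle.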

SMILES | outcome | AC50
CN(Cc1cnc2nc(N)nc(N)c2n1)c1ccc(C(=O)N[C@@H](CCC(=O)O)C(=O)O)cc1 | inactive | 
OCC(CO)(CBr)CBr | inactive | 
Cc1[nH]nc2c1N=C(c1ccccc1Cl)c1cc([N+](=O)[O-])ccc1N2 |  | 86.8 µM (active)
O=C(CCCN1CCC(O)(c2ccc(Cl)cc2)CC1)c1ccc(F)cc1 |  | 76.1 µM (active)
N=C(N)c1ccc(OCCCCCOc2ccc(C(=N)N)cc2)cc1 |  | 37.8 µM (active)
O=C1NS(=O)(=O)c2ccccc21 | inactive | 
CCCCC=O | inactive | 
CCCCc1oc2ccccc2c1C(=O)c1cc(I)c(OCCN(CC)CC)c(I)c1 |  | 55.5 µM (active)
CCCCCCCCCCCCOS(=O)(=O)O |  | 81 µM (active)
CCCCC(CC)C(=O)O (stereo not drawn) | inactive | 
CCCCCCCCCCCCCCC | inactive | 
CCC(C)c1ccccc1O (stereo not drawn) | inactive | 
CS(=O)(=O)c1ccc([C@@H](CC2CCCC2)C(=O)Nc2cnccn2)cc1Cl |  | 89.2 µM (active)
O=C(c1ccccc1)c1ccccc1 | inactive | 
CN(C)CCOC(c1ccccc1)c1ccccc1 | inactive | 
CC(=O)Nc1ccc(O)cc1 | inactive | 

read-out: X-box binding protein 1 (XBP1), XBP1 (gene 7494); assay: LTEA_HepaRG_XBP1: Life Technologies and Expression Analysis (LTEA) Assay for X-box binding protein 1 (XBP1) using HepaRG (AID 2283540); conditions: mRNA level, 48 h; actives raise or lower the signal
Summary of the method: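 Human HepaRG monolayers receive test chemical for 48 h across an eight-point half-log series starting at 100 uM. XBP1 mRNA gain or loss is scored against DMSO by qRT-PCR.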

SMILES | AC50 | outcome
CN(Cc1cnc2nc(N)nc(N)c2n1)c1ccc(C(=O)N[C@@H](CCC(=O)O)C(=O)O)cc1 | 0.0944 µM (active) | 
OCC(CO)(CBr)CBr |  | inactive
Cc1[nH]nc2c1N=C(c1ccccc1Cl)c1cc([N+](=O)[O-])ccc1N2 | 3.64 µM (active) | 
O=C(CCCN1CCC(O)(c2ccc(Cl)cc2)CC1)c1ccc(F)cc1 |  | inactive
N=C(N)c1ccc(OCCCCCOc2ccc(C(=N)N)cc2)cc1 | 28.5 µM (active) | 
O=C1NS(=O)(=O)c2ccccc21 |  | inactive
CCCCC=O |  | inactive
CCCCc1oc2ccccc2c1C(=O)c1cc(I)c(OCCN(CC)CC)c(I)c1 |  | inactive
CCCCCCCCCCCCOS(=O)(=O)O |  | inactive
CCCCC(CC)C(=O)O (stereo not drawn) |  | inactive
CCCCCCCCCCCCCCC |  | inactive
CCC(C)c1ccccc1O (stereo not drawn) |  | inactive
CS(=O)(=O)c1ccc([C@@H](CC2CCCC2)C(=O)Nc2cnccn2)cc1Cl |  | inactive
O=C(c1ccccc1)c1ccccc1 |  | inactive
CN(C)CCOC(c1ccccc1)c1ccccc1 |  | inactive
CC(=O)Nc1ccc(O)cc1 |  | inactive
